PubChem BioAssay AID1159580 (chemical genetic matrix, 2015)
“And” between values parts separate entries of the source, which are not always exact repeats. Equal entries are not always repeated. Screen size: about 5,500 compounds; about 2,000 (36%) were called active. Roughly 18% stayed inconclusive and do not appear here. Rule as the data show it: active = normalized growth mostly below about 0.91 (no sharp cut-off); inconclusive = no clear call, values can overlap the other calls; inactive = mostly above about 0.92. The list shows a part of the results.

Experiment: chemical genetic growth profiling, strain panel (AID 1159580);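 also: tested at 20 µM; growth read once vehicle control cultures reached saturation at 30 °C; 1 = growth at the plate median or of vehicle wells; lower values mean less growth of the strain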
Conditions: S. cerevisiae deletion strains, growth OD

Measured: normalized growth

CN(C)CCOC(c1ccc(Cl)cc1)c1ccccn1 (centres undefined)
inactive: locus YAL021C, strain ccr4, stronger effect = lower value 1.04 | locus YAL026C, strain drs2, stronger effect = lower value 1.05 | locus YAL030W, strain snc1, stronger effect = lower value 1.03 | locus YBL061C, strain skt5, stronger effect = lower value 1.04 | locus YBR009C, strain hhf1, stronger effect = lower value 1.02 | locus YBR021W, strain FUR4, stronger effect = lower value 0.966 | locus YBR023C, strain chs3, stronger effect = lower value 1.03 | locus YBR171W, strain sec66, stronger effect = lower value 1.02 | locus YBR229C, strain ROT2, stronger effect = lower value 1 | locus YBR231C, strain swc5, stronger effect = lower value 1.01 | locus YBR279W, strain paf1, stronger effect = lower value 1.02 | locus YCL011C, strain gbp2, stronger effect = lower value 1.01 | locus YCL016C, strain dcc1, stronger effect = lower value 1.01 | locus YCL029C, strain bik1, stronger effect = lower value 0.999 | locus YCL069W, strain vba3, stronger effect = lower value 1.02 | locus YCR088W, strain abp1, stronger effect = lower value 1.01 | locus YDL005C, strain med2, stronger effect = lower value 1.03 | locus YDL035C, strain GPR1, stronger effect = lower value 0.978 | locus YDL040C, strain nat1, stronger effect = lower value 1.02 | locus YDL074C, strain BRE1, stronger effect = lower value 1.03 | locus YDL101C, strain DUN1, stronger effect = lower value 1.04 | locus YDL185W, strain tfp1, stronger effect = lower value 1 | locus YDL192W, strain arf1, stronger effect = lower value 1.01 | locus YDR001C, strain nth1, stronger effect = lower value 1.02 | locus YDR069C, strain doa4, stronger effect = lower value 1.03 | locus YDR101C, strain arx1, stronger effect = lower value 1.01 | locus YDR137W, strain rgp1, stronger effect = lower value 1.01 | locus YDR159W, strain sac3, stronger effect = lower value 1.02 | locus YDR162C, strain NBP2, stronger effect = lower value 0.975 | locus YDR195W, strain ref2 1.02 | locus YDR297W, strain sur2, stronger effect = lower value 1.03 | locus YDR318W, strain mcm21, stronger effect = lower value 0.998 | locus YDR334W, strain swr1, stronger effect = lower value 1.01 | locus YDR335W, strain msn5, stronger effect = lower value 1.03 | locus YDR388W, stronger effect = lower value 1.01 | locus YDR392W, strain spt3, stronger effect = lower value 1.01 | locus YDR502C, strain sam2, stronger effect = lower value 1.03 | locus YEL003W, strain gim4, stronger effect = lower value 1.01 | locus YEL037C, strain rad23, stronger effect = lower value 1.02 | locus YEL061C, strain CIN8 (second series), stronger effect = lower value 1.02 | locus YEL061C, strain CIN8, stronger effect = lower value 1.01 | locus YER015W, strain faa2, stronger effect = lower value 1.04 | locus YER016W, strain bim1, stronger effect = lower value 0.997 | locus YER110C, stronger effect = lower value 1.02 | locus YER111C, strain swi4, stronger effect = lower value 1.03 | locus YER155C, strain BEM2 (second series), stronger effect = lower value 1.02 | locus YER155C, strain BEM2, stronger effect = lower value 1.02 | locus YER167W, strain BCK2, stronger effect = lower value 0.99 | locus YFR010W, strain ubp6, stronger effect = lower value 1.03 | locus YGL078C, strain dbp3, stronger effect = lower value 0.998 | locus YGL086W, strain mad1, stronger effect = lower value 1.01 | locus YGL167C, strain pmr1, stronger effect = lower value 1.01 | locus YGL173C, strain kem1, stronger effect = lower value 1.02 | locus YGL227W, strain vid30, stronger effect = lower value 1.03 | locus YGL240W, strain doc1, stronger effect = lower value 1.04 | locus YGL248W, strain PDE1, stronger effect = lower value 1.04 | locus YGL253W, strain hxk2, stronger effect = lower value 1.03 | locus YGR078C, strain PAC10, stronger effect = lower value 1.02 | locus YGR135W, strain pre9, stronger effect = lower value 1 | locus YGR229C, strain SMI1, stronger effect = lower value 0.983 | locus YGR252W, strain gcn5, stronger effect = lower value 0.947 | locus YHR013C, strain ard1, stronger effect = lower value 1.01 | locus YHR027C, strain rpn1, stronger effect = lower value 1.02 | locus YHR030C, strain SLT2, stronger effect = lower value 1 and 1.02 | locus YHR079C, strain IRE1 (second series), stronger effect = lower value 1.01 | locus YHR079C, strain IRE1, stronger effect = lower value 1 | locus YHR094C, strain hxt1, stronger effect = lower value 1.01 | locus YHR129C, strain ARP1, stronger effect = lower value 1.01 | locus YHR142W, strain chs7, stronger effect = lower value 1.02 | locus YHR200W, strain rpn10, stronger effect = lower value 1.01 | locus YIL066C, strain RNR3, stronger effect = lower value 0.957 | locus YIL073C, strain SPO22, stronger effect = lower value 1 | locus YIL125W, strain kgd1, stronger effect = lower value 0.995 | locus YIR030C, strain dcg1, stronger effect = lower value 1.03 | locus YJL092W, strain hpr5, stronger effect = lower value 1.02 | locus YJL095W, strain BCK1 (second series), stronger effect = lower value 1.01 | locus YJL095W, strain BCK1, stronger effect = lower value 1.07 and 1 | locus YJL115W, strain asf1, stronger effect = lower value 1.02 | locus YJL129C, strain trk1, stronger effect = lower value 1.05 | locus YJL134W, strain LCB3, stronger effect = lower value 1.01 | locus YJL154C, strain vps35, stronger effect = lower value 1.02 | locus YJL164C, strain tpk1, stronger effect = lower value 1 | locus YJL166W, strain qcr8, stronger effect = lower value 1.03 | locus YJL168C, strain set2, stronger effect = lower value 1.02 | locus YJL187C, strain SWE1 (second series), stronger effect = lower value 1.04 | locus YJL187C, strain SWE1, stronger effect = lower value 1.01 | locus YJR043C, strain POL32, stronger effect = lower value 0.968 | locus YJR066W, strain TOR1, stronger effect = lower value 0.981 | locus YJR075W, strain HOC1, stronger effect = lower value 1.03 | locus YKL009W, strain mrt4, stronger effect = lower value 1.02 | locus YKL068W, stronger effect = lower value 0.997 | locus YKL085W, strain MDH1 (second series), stronger effect = lower value 0.989 | locus YKL085W, strain MDH1, stronger effect = lower value 0.989 | locus YKL160W, strain elf1, stronger effect = lower value 1.02 | locus YKL190W, strain CNB1, stronger effect = lower value 1 | locus YKR001C, strain vps1, stronger effect = lower value 1 | locus YKR026C, strain gcn3, stronger effect = lower value 1.03 | locus YKR091W, strain srl3, stronger effect = lower value 1.02 | locus YLL001W, strain dnm1, stronger effect = lower value 1.03 | locus YLL026W, stronger effect = lower value 1.03 | locus YLL041C, strain sdh2, stronger effect = lower value 1.02 | locus YLR027C, strain aat2, stronger effect = lower value 1.03 | locus YLR039C, strain RIC1, stronger effect = lower value 1.02 | locus YLR058C, strain SHM2, stronger effect = lower value 1.01 | locus YLR102C, strain apc9, stronger effect = lower value 1.01 | locus YLR113W, strain HOG1, stronger effect = lower value 0.987 | locus YLR221C, strain rsa3, stronger effect = lower value 1.01 | locus YLR258W, strain gsy2, stronger effect = lower value 1.01 | locus YLR262C, strain YPT6 (second series), stronger effect = lower value 1.04 | locus YLR262C, strain YPT6, stronger effect = lower value 1.05 | locus YLR268W, strain sec22, stronger effect = lower value 1 | locus YLR320W, strain mms22, stronger effect = lower value 1 | locus YLR330W, strain CHS5, stronger effect = lower value 1.01 | locus YLR342W, strain FKS1 (second series), stronger effect = lower value 0.95 | locus YLR342W, strain FKS1, stronger effect = lower value 1.04 | locus YLR357W, strain rsc2, stronger effect = lower value 1.06 | locus YLR370C, strain arc18, stronger effect = lower value 1.01 | locus YLR371W, strain rom2, stronger effect = lower value 1 | locus YLR384C, strain iki3, stronger effect = lower value 1.03 | locus YLR418C, strain cdc73, stronger effect = lower value 1.07 | locus YML016C, strain PPZ1, stronger effect = lower value 1.01 | locus YML032C, strain rad52, stronger effect = lower value 0.998 | locus YML120C, strain ndi1, stronger effect = lower value 1.02 | locus YML124C, strain tub3, stronger effect = lower value 1 | locus YMR058W, strain fet3, stronger effect = lower value 1.03 | locus YMR078C, strain ctf18, stronger effect = lower value 1.01 | locus YMR125W, strain sto1, stronger effect = lower value 1.01 | locus YMR129W, stronger effect = lower value 1.03 | locus YMR205C, strain PFK2, stronger effect = lower value 1.03 | locus YMR223W, strain ubp8, stronger effect = lower value 0.998 | locus YMR231W, strain pep5, stronger effect = lower value 1.03 | locus YMR307W, strain GAS1, stronger effect = lower value 0.976 | locus YNL067W, strain RPL9B, stronger effect = lower value 1.06 | locus YNL071W, strain lat1, stronger effect = lower value 1.01 | locus YNL183C, strain NPR1, stronger effect = lower value 0.941 | locus YNL209W, strain ssb2, stronger effect = lower value 1.02 | locus YNL233W, strain BNI4, stronger effect = lower value 1.04 | locus YNL248C, strain rpa49, stronger effect = lower value 1.04 | locus YNL250W, strain rad50, stronger effect = lower value 1.02 | locus YNL271C, strain bni1, stronger effect = lower value 1.03 | locus YNL298W, strain CLA4, stronger effect = lower value 0.994 | locus YNL307C, strain MCK1, stronger effect = lower value 1.01 | locus YNL322C, strain KRE1 (second series), stronger effect = lower value 1.03 | locus YNL322C, strain KRE1, stronger effect = lower value 1.01 | locus YNR049C, strain mso1, stronger effect = lower value 1.02 | locus YNR052C, strain pop2, stronger effect = lower value 1.01 | locus YOL012C, strain htz1 0.873 | locus YOL147C, strain pex11, stronger effect = lower value 1.01 | locus YOR001W, strain rrp6, stronger effect = lower value 1.04 | locus YOR061W, strain CKA2, stronger effect = lower value 1.01 | locus YOR069W, strain VPS5, stronger effect = lower value 1.01 | locus YOR070C, strain gyp1, stronger effect = lower value 1.01 | locus YOR080W, strain dia2, stronger effect = lower value 1.02 | locus YOR083W, strain WHI5, stronger effect = lower value 1.03 | locus YOR106W, strain vam3, stronger effect = lower value 1.03 | locus YOR136W, strain idh2, stronger effect = lower value 1.01 | locus YOR144C, strain elg1, stronger effect = lower value 1 | locus YOR184W, strain ser1, stronger effect = lower value 0.997 | locus YOR231W, strain MKK1, stronger effect = lower value 0.996 | locus YOR265W, strain rbl2, stronger effect = lower value 1.02 | locus YOR270C, strain vph1, stronger effect = lower value 1.05 | locus YOR290C, strain snf2, stronger effect = lower value 1 | locus YOR316C, strain cot1, stronger effect = lower value 1.01 | locus YPL051W, strain arl3, stronger effect = lower value 1.03 | locus YPL055C, strain LGE1, stronger effect = lower value 0.976 | locus YPL078C, strain atp4, stronger effect = lower value 1.02 | locus YPL106C, strain sse1, stronger effect = lower value 0.993 | locus YPL240C, strain hsp82, stronger effect = lower value 1.01 | locus YPL256C, strain CLN2, stronger effect = lower value 1 | locus YPR119W, strain clb2, stronger effect = lower value 1.01 | locus YPR141C, strain kar3, stronger effect = lower value 1.01 | locus YPR163C, strain tif3, stronger effect = lower value 1 | locus YPR167C, strain met16, stronger effect = lower value 1 | strain wtn01, stronger effect = lower value 0.995
